Consider four sequences from paper PMC11006913.

Assay in all cases: PBM; 200 nM protein, PBS
Holding throughout (conditions): dsDNA, one strand shown

Experiment [1] concerns the target HOXB4 (Homo sapiens, UniProt P17483 148-234).
Experiment [2] concerns the target T1, VENTX (Homo sapiens, UniProt O95231 78-163, R121Q).
T1 sequence: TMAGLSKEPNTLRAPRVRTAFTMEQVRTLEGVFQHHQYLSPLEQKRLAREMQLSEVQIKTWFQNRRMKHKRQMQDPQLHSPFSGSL

Experiment [3] deals with ALX4 (Homo sapiens, UniProt Q9H161 200-286).
The target in experiment [4] is T2, PAX4 (Homo sapiens, UniProt O43316 9-242, R200K).
T2 sequence: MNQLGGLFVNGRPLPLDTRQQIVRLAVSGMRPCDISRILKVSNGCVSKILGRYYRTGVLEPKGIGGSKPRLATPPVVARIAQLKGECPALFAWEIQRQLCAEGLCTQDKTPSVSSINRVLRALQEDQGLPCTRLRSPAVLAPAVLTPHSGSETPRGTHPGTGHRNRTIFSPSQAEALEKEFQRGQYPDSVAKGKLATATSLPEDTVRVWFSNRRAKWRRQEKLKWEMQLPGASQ

In experiment [5] the target is PRRX1 (Homo sapiens, UniProt P54821 80-166, F113S).
Sequence of PRRX1 (Homo sapiens, UniProt P54821 80-166, F113S) (P54821 80-166 F113S): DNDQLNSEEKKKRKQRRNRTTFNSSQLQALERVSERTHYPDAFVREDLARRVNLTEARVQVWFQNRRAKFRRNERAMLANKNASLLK
The target in experiment [6] is T3, VENTX (Homo sapiens, UniProt O95231 78-163, Y115F).
T3 sequence: T1 sequence with Y38F, Q44R

In experiment [7] the target is T4, PAX4 (Homo sapiens, UniProt O43316 9-242).
T4 sequence: T2 sequence with K192R

Experiment [8] deals with HOXA2 (Homo sapiens, UniProt O43364 129-215, R185T).
Sequence of HOXA2 (Homo sapiens, UniProt O43364 129-215, R185T) (O43364 129-215 R185T): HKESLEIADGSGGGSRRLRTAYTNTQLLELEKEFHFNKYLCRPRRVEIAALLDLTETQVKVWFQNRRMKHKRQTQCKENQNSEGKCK
The target in experiment [9] is HOXA4 (Homo sapiens, UniProt Q00056 201-287, R217L).
Sequence of HOXA4 (Homo sapiens, UniProt Q00056 201-287, R217L) (Q00056 201-287 R217L): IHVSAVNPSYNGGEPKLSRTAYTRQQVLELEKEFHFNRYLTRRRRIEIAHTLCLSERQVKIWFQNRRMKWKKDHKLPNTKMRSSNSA
Experiment [10] addresses HOXB4 (Homo sapiens, UniProt P17483 148-234, V174I).
The target of experiment [11] is T5, PAX4 (Homo sapiens, UniProt O43316 9-242, R200Q).
T5 sequence: T2 sequence with K192Q

Experiment [12] has as its target HOXA2 (Homo sapiens, UniProt O43364 129-215, R185K).
The target in experiment [13] is T6, PAX4 (Homo sapiens, UniProt O43316 9-242, F177V).
T6 sequence: T2 sequence with F169V, K192R

In experiment [14] the target is T7, PAX4 (Homo sapiens, UniProt O43316 9-242, F177Y).
T7 sequence: T2 sequence with F169Y, K192R

The target in experiment [15] is VAX1 (Homo sapiens, UniProt Q5SQQ9 86-172, T142I).
Sequence of VAX1 (Homo sapiens, UniProt Q5SQQ9 86-172, T142I) (Q5SQQ9 86-172 T142I): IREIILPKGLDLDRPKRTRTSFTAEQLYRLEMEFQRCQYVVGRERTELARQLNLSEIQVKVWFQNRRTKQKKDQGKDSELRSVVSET
In experiment [16] the target is HOXA4 (Homo sapiens, UniProt Q00056 201-287, W262F).
Sequence of HOXA4 (Homo sapiens, UniProt Q00056 201-287, W262F) (Q00056 201-287 W262F): as the sequence (Q00056 201-287 R217L) above, with L17R, W62F counted along it
In experiment [17] the target is PRRX1 (Homo sapiens, UniProt P54821 80-166).
Sequence of PRRX1 (Homo sapiens, UniProt P54821 80-166) (P54821 80-166): as the sequence (P54821 80-166 F113S) above, with S34F counted along it
Experiment [18] addresses VAX1 (Homo sapiens, UniProt Q5SQQ9 86-172, K157R).
Experiment [19] addresses MSX2 (Homo sapiens, UniProt P35548 130-214).
Experiment [20] concerns the target MSX2 (Homo sapiens, UniProt P35548 130-214, F161Y).

Changes are numbered by the printed parent chain.

Sequence of HOXB4 (Homo sapiens, UniProt P17483 148-234) (P17483 148-234): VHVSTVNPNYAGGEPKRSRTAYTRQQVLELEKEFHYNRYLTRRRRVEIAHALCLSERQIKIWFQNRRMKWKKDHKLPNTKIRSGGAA
Sequence of MSX2 (Homo sapiens, UniProt P35548 130-214, F161Y) (P35548 130-214 F161Y): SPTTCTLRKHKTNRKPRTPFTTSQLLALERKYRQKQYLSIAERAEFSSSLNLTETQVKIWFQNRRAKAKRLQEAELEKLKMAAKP
Sequence of HOXA2 (Homo sapiens, UniProt O43364 129-215, R185K) (O43364 129-215 R185K): as the sequence (O43364 129-215 R185T) above, with T57K counted along it
Sequence of ALX4 (Q9H161 200-286): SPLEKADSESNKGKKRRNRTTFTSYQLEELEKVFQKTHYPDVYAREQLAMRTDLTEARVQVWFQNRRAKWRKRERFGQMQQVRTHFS
Sequence of VAX1 (Homo sapiens, UniProt Q5SQQ9 86-172, K157R) (Q5SQQ9 86-172 K157R): as the sequence (Q5SQQ9 86-172 T142I) above, with I57T, K72R counted along it
Sequence of MSX2 (Homo sapiens, UniProt P35548 130-214) (P35548 130-214): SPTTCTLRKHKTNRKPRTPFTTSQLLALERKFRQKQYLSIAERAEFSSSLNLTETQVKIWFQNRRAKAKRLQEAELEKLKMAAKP
Sequence of HOXB4 (Homo sapiens, UniProt P17483 148-234, V174I) (P17483 148-234 V174I): as the sequence (P17483 148-234) above, with V27I counted along it

Consider ATTAATGA, for which the binding signal in [1] is 13.5 upbm affinity estimate (log intensity, higher = more binding, comparable within an allelic series); in [2], 12.2 upbm affinity estimate (log intensity, higher = more binding, comparable within an allelic series); in experiment [3] it was 13.8 upbm affinity estimate (log intensity, higher = more binding, comparable within an allelic series); in [4] it was 11.8 upbm affinity estimate (log intensity, higher = more binding, comparable within an allelic series); in experiment [5], 11.2 upbm affinity estimate (log intensity, higher = more binding, comparable within an allelic series); in experiment [6] it was 12.1 upbm affinity estimate (log intensity, higher = more binding, comparable within an allelic series). Also, the binding signal in experiment [7] is 12.3 upbm affinity estimate (log intensity, higher = more binding, comparable within an allelic series); in experiment [8], 13.3 upbm affinity estimate (log intensity, higher = more binding, comparable within an allelic series); in [9] it was 12.9 upbm affinity estimate (log intensity, higher = more binding, comparable within an allelic series); in experiment [10] it was 14.1 upbm affinity estimate (log intensity, higher = more binding, comparable within an allelic series); in experiment [11], 12.1 upbm affinity estimate (log intensity, higher = more binding, comparable within an allelic series); in experiment [12], 13.7 upbm affinity estimate (log intensity, higher = more binding, comparable within an allelic series). The binding signal is 10.6 upbm affinity estimate (log intensity, higher = more binding, comparable within an allelic series) in experiment [13]; 11.1 upbm affinity estimate (log intensity, higher = more binding, comparable within an allelic series) in [14]; 13.4 upbm affinity estimate (log intensity, higher = more binding, comparable within an allelic series) in experiment [15]; 12.2 upbm affinity estimate (log intensity, higher = more binding, comparable within an allelic series) in [16]; 13.3 upbm affinity estimate (log intensity, higher = more binding, comparable within an allelic series) in [17]; 13.3 upbm affinity estimate (log intensity, higher = more binding, comparable within an allelic series) in experiment [18].
As for CGTAATTA, the binding signal in experiment [1] was 13.5 upbm affinity estimate (log intensity, higher = more binding, comparable within an allelic series); in experiment [2], 12.2 upbm affinity estimate (log intensity, higher = more binding, comparable within an allelic series); in [3], 14.2 upbm affinity estimate (log intensity, higher = more binding, comparable within an allelic series); in experiment [4], 11.9 upbm affinity estimate (log intensity, higher = more binding, comparable within an allelic series); in [5] it was 11.5 upbm affinity estimate (log intensity, higher = more binding, comparable within an allelic series); in [6], 12.3 upbm affinity estimate (log intensity, higher = more binding, comparable within an allelic series). In addition, the binding signal in experiment [7] is 12.4 upbm affinity estimate (log intensity, higher = more binding, comparable within an allelic series); in experiment [8], 13.9 upbm affinity estimate (log intensity, higher = more binding, comparable within an allelic series); in experiment [9], 12.7 upbm affinity estimate (log intensity, higher = more binding, comparable within an allelic series); in [10] it was 14.3 upbm affinity estimate (log intensity, higher = more binding, comparable within an allelic series); in [11], 12.3 upbm affinity estimate (log intensity, higher = more binding, comparable within an allelic series); in experiment [12] it was 14 upbm affinity estimate (log intensity, higher = more binding, comparable within an allelic series). Further, the binding signal is 10.7 upbm affinity estimate (log intensity, higher = more binding, comparable within an allelic series) in experiment [13]; 14 upbm affinity estimate (log intensity, higher = more binding, comparable within an allelic series) in experiment [19]; 11.1 upbm affinity estimate (log intensity, higher = more binding, comparable within an allelic series) in experiment [14]; 13.6 upbm affinity estimate (log intensity, higher = more binding, comparable within an allelic series) in experiment [20]; 13.6 upbm affinity estimate (log intensity, higher = more binding, comparable within an allelic series) in experiment [15]; 12.3 upbm affinity estimate (log intensity, higher = more binding, comparable within an allelic series) in experiment [16]. Moreover, the binding signal in [17] was 13.5 upbm affinity estimate (log intensity, higher = more binding, comparable within an allelic series); in [18] it was 13.7 upbm affinity estimate (log intensity, higher = more binding, comparable within an allelic series).
For the sequence ATTAATTA, the binding signal in experiment [1] was 13.7 upbm affinity estimate (log intensity, higher = more binding, comparable within an allelic series); in experiment [2] it was 12.8 upbm affinity estimate (log intensity, higher = more binding, comparable within an allelic series); in [3], 14.7 upbm affinity estimate (log intensity, higher = more binding, comparable within an allelic series); in [4], 12.2 upbm affinity estimate (log intensity, higher = more binding, comparable within an allelic series); in experiment [5], 12.2 upbm affinity estimate (log intensity, higher = more binding, comparable within an allelic series); in experiment [6], 12.5 upbm affinity estimate (log intensity, higher = more binding, comparable within an allelic series). The binding signal was 12.8 upbm affinity estimate (log intensity, higher = more binding, comparable within an allelic series) in [7]; 14 upbm affinity estimate (log intensity, higher = more binding, comparable within an allelic series) in experiment [8]; 13.4 upbm affinity estimate (log intensity, higher = more binding, comparable within an allelic series) in [9]; 14.4 upbm affinity estimate (log intensity, higher = more binding, comparable within an allelic series) in experiment [10]; 12.8 upbm affinity estimate (log intensity, higher = more binding, comparable within an allelic series) in [11]; 14 upbm affinity estimate (log intensity, higher = more binding, comparable within an allelic series) in experiment [12]. In addition, the binding signal is 11.1 upbm affinity estimate (log intensity, higher = more binding, comparable within an allelic series) in experiment [13]; 14.2 upbm affinity estimate (log intensity, higher = more binding, comparable within an allelic series) in experiment [19]; 11.6 upbm affinity estimate (log intensity, higher = more binding, comparable within an allelic series) in [14]; 13.8 upbm affinity estimate (log intensity, higher = more binding, comparable within an allelic series) in experiment [20]; 13.9 upbm affinity estimate (log intensity, higher = more binding, comparable within an allelic series) in experiment [15]; 13.1 upbm affinity estimate (log intensity, higher = more binding, comparable within an allelic series) in experiment [16]. For the same sequence, the binding signal in experiment [17] is 13.8 upbm affinity estimate (log intensity, higher = more binding, comparable within an allelic series); in experiment [18], 13.8 upbm affinity estimate (log intensity, higher = more binding, comparable within an allelic series).
GTAATTAA: the binding signal in [1] is 13.5 upbm affinity estimate (log intensity, higher = more binding, comparable within an allelic series); in [2], 12.4 upbm affinity estimate (log intensity, higher = more binding, comparable within an allelic series); in experiment [3], 14.4 upbm affinity estimate (log intensity, higher = more binding, comparable within an allelic series); in [4], 12 upbm affinity estimate (log intensity, higher = more binding, comparable within an allelic series); in experiment [5] it was 11.8 upbm affinity estimate (log intensity, higher = more binding, comparable within an allelic series); in experiment [6], 12.4 upbm affinity estimate (log intensity, higher = more binding, comparable within an allelic series). In addition, the binding signal in experiment [7] is 12.6 upbm affinity estimate (log intensity, higher = more binding, comparable within an allelic series); in experiment [8], 13.9 upbm affinity estimate (log intensity, higher = more binding, comparable within an allelic series); in [9], 13.3 upbm affinity estimate (log intensity, higher = more binding, comparable within an allelic series); in [10], 14.3 upbm affinity estimate (log intensity, higher = more binding, comparable within an allelic series); in experiment [11], 12.5 upbm affinity estimate (log intensity, higher = more binding, comparable within an allelic series); in experiment [12], 13.9 upbm affinity estimate (log intensity, higher = more binding, comparable within an allelic series). The binding signal in experiment [13] was 10.8 upbm affinity estimate (log intensity, higher = more binding, comparable within an allelic series); in experiment [19], 14.1 upbm affinity estimate (log intensity, higher = more binding, comparable within an allelic series); in [14], 11.3 upbm affinity estimate (log intensity, higher = more binding, comparable within an allelic series); in experiment [20], 13.7 upbm affinity estimate (log intensity, higher = more binding, comparable within an allelic series); in experiment [15] it was 13.9 upbm affinity estimate (log intensity, higher = more binding, comparable within an allelic series); in [16] it was 12.9 upbm affinity estimate (log intensity, higher = more binding, comparable within an allelic series). In addition, the binding signal was 13.6 upbm affinity estimate (log intensity, higher = more binding, comparable within an allelic series) in [17] and 13.9 upbm affinity estimate (log intensity, higher = more binding, comparable within an allelic series) in experiment [18].
